Compound activity as filed in PubChem.
aSyn 5UTR inh: MLPCN primary screen, SNCA 5' untranslated region. alpha-synuclein 5'UTR reporter, inhibitor activity. inhibition, % (tested at 7.5 µM). hit rate 0.82% among 300,000. AID 1813, 2009; in the data active = inhibition above about 60%;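 note: H4 neuroglioblastoma cells stably carrying SNCA 5'UTR luciferase fusion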
BaF3 parental: parental Ba/F3 cell viability inhibition, counter-screen for JAK2V617F inhibitor project, murine pro-B, CellTiter-Glo luminescence; inhibition, % at 5.6 µM; AID 1486, 2009; hit rate 1.1% among 220,000; CellTiter-Glo ATP luminescence;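 active = inhibition above a per-campaign cutoff, the mean inhibition of all tested compounds plus 3 SD, cut at about 27% in these data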
KLF5 inhibitor: KLF5 expression inhibitors, primary screen, DLD-1 cells, luminescence. DLD-1 KLF5 promoter-luciferase reporter. hit rate 0.23% among 290,000. inhibition, % at 5 µM;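 active = inhibition above a per-plate limit of that plate's mean compound inhibition plus 3 SD, cut at about 60% in these data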;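 note: higher means less KLF5 promoter-driven luciferase light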
IEC-6 cytotox: cytotoxicity in IEC-6 intestinal epithelial cells, primary screen, cytotoxicity control for KLF5 inhibitor project, cell-based, luminescence. IEC-6 cytotoxicity, luminescence viability. inhibition, % at 5 µM. hit rate 0.78% among 290,000. AID 1825, 2009; in the data active = inhibition above about 22%
Ba/F3 V617F tox: reduced viability of JAK2V617F-dependent Ba/F3 cells, primary screen, JAK2V617F inhibitor project, cell-based, Ba/F3 EpoR-JAK2V617F, luminescence | AID 1446, 2008 | hit rate 1.1% among 220,000 | inhibition, % at 5.6 µM | ATP luminescence;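 active = inhibition above the campaign mean plus 3 SD over all tested compounds, cut at about 24% in these data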;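 note: cytokine-independent growth of Ba/F3 cells driven by EpoR plus mutant JAK2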
APP transl inh: inhibitors of APP translation via 5'UTR reporter, primary screen, APP 5'UTR luciferase, SH-SY5Y cells. AID 1285, 2008. inhibition, % at 2 µM. SH-SY5Y APP 5'UTR-luciferase reporter, luminescence. hit rate 0.82% among 190,000;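 active = inhibition above a set limit, derived from the sample mean plus 3 SD, cut at about 45% in these data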
Numbers stand for hits; . = inactive; / = not tested or not shown. Compounds with a hit are over-represented: about 2.2% of the library has one in this group of screens.

SMILES	aSyn 5UTR inh	BaF3 parental	KLF5 inhibitor	IEC-6 cytotox	Ba/F3 V617F tox	APP transl inh
CN(C)c1ccc(/C=N/n2cnn(Cc3ccccc3Cl)c2=S)cc1	.	.	.	.	.	.
C[N+]1(CC(=O)OC2CCCCCCCCCCC2)CCCC1	.	72	.	.	73	.
COc1ccc(CCNC(=S)N2CCC(C(=O)c3ccc(F)cc3)CC2)cc1OC	.	.	.	.	.	47.7
CC(=O)N1CCC(=NNC(=O)c2cccs2)CC1	.	53	.	.	.	.
CN1Cc2c(N3CCOCC3)nc3sc(C#N)c(N)c3c2CC1(C)C	.	.	.	.	.	/
CC(C(=O)Nc1cccc(S(=O)(=O)N2CCOCC2)c1)N1CCN(C/C=C/c2ccccc2)CC1 (configuration not stated)	.	30.3	.	.	27.7	.
O=C(Nc1cc(Cl)ccc1-n1cncn1)c1cc(F)c(F)c(F)c1F	.	/	/	/	/	/
CCc1n(CC(O)COC2CCCCC2)c2ccccc2[n+]1C (configuration not stated)	.	57	.	.	24	.
Cc1cccc(NC(=O)C2(c3cccs3)CCOCC2)c1	.	.	.	.	.	.
O=C(NCC1OCCc2ccccc21)c1ccc(NC(=O)c2ccc(Cl)cc2)cc1 (configuration not stated)	79	.	.	.	.	.
COCCN(CC(=O)NC1CCCCC1)C(=O)/C=C/C(=O)c1ccc(OC)cc1O	79	.	.	.	.	93
CCOC(=O)C1CCN(C(=O)c2c(C)oc3c2C(=O)c2ccccc2C3=O)CC1	72.1	.	.	.	.	.
CC/C(=N\NC(=O)c1ccc2c(c1)OCO2)C12CC3CC(CC(C3)C1)C2	.	.	.	.	.	.
O=c1oc2ccccc2cc1-c1cn2ccccc2n1	98.2	.	.	.	.	.
O=C1N/C(=C/c2ccc(N3CCOCC3)o2)C(=O)N1c1ccccc1	/	.	.	.	.	54
Cc1ccccc1NS(=O)(=O)c1ccc2oc(=O)ccc2c1	.	/	.	.	/	/
CCCCCC(=O)NC(=S)Nc1ccccc1C(=O)OC	.	.	.	.	.	72
N#Cc1ccsc1NC(=O)CCN1CCN(C(c2ccccc2)c2ccccc2)CC1	.	/	.	.	/	/
CCCCNS(=O)(=O)c1ccc(S(=O)(=O)NCc2ccncc2)cc1	.	39	.	.	33	.
CCN(CC)c1ccc(/C=N/Nc2nc(C)cc(=O)[nH]2)c(O)c1	95	.	.	.	.	85
Cc1c(N/N=C(\C#N)C(=O)c2ccc(Cl)cc2)c(=O)n(-c2ccccc2)n1C	86	62	.	.	31	73
O=C(N/N=C/c1ccccc1)c1cccc2ccccc12	.	/	/	/	/	/
COc1ccc(N2CCN(S(=O)(=O)CCNC(=O)Cc3ccc([N+](=O)[O-])cc3)CC2)cc1	65.3	/	.	.	/	/
O=C1NC(=O)/C(=C/c2cccc([N+](=O)[O-])c2)N1	.	.	.	.	.	/
CCCc1nn2c(=O)cc(CSCC(=O)Nc3ccccc3OC)nc2s1	.	/	.	.	/	/
SMILES	aSyn 5UTR inh	BaF3 parental	KLF5 inhibitor	IEC-6 cytotox	Ba/F3 V617F tox	APP transl inh
CCn1c(C)[n+](CC(O)COCC2CC=CCC2)c2ccccc21 (configuration not stated)	.	41	.	.	27	.
CCCCC(Nc1ncnc2ccccc12)C(=O)O (configuration not stated)	.	.	.	.	.	.
COc1cc(-c2noc(C)c2C#CCO)cc(OC)c1OC	.	/	.	.	/	/
Cc1ccc(C(CNS(=O)(=O)c2ccc([N+](=O)[O-])cc2)N2CCN(C)CC2)cc1 (configuration not stated)	.	/	/	/	/	/
COC(=O)c1cc(COc2ccc3ccc(=O)oc3c2)c(C)o1	.	94	.	.	.	.
CC(=O)NCc1nc2ccccc2n1Cc1ccccc1C	.	.	.	.	.	.
Cc1nc(C(=O)N2CCC(n3nccc3NC(=O)Nc3ccccc3Cl)CC2)cs1	.	/	.	.	/	/
Oc1ccc(-c2csc(-c3cccnc3)n2)cc1O	.	37.1	.	.	40.8	/
CCOc1ccc(-c2cc3cc(OC)c(OC)cc3c(C)n2)cc1	.	.	.	.	.	.
Cc1ccc(NC(=S)/N=C(\N)Nc2nc(C)c3cc(C)ccc3n2)c(C)c1	.	51	.	.	42	.
Cc1cc(C(=O)NN)c2cc(Br)ccc2n1	.	.	.	.	.	75
CN1/C(=C/C=C(C#N)C#N)C(C)(C)c2ccccc21	.	.	.	.	.	.
